Test results reported in the supplement of paper PMC6555819.

Tests used:
Experiment in all cases: PBM binding z-score (relative to random genomic background probes); higher = stronger binding; sequences stand for … in GC…GCGATTGACAGCGTAGAATGAAGG
[1] = system: FXR:RXRa (NR concentration 270 nM, RXRa partner concentration 90 nM)
Method in brief: (§1)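 Ligand-free nuclear receptor dimers were applied to custom Agilent 4×180K protein-binding microarrays whose double-stranded probes carried direct-repeat seeds, single-nucleotide variants, half-site ablations and random human genomic background sequences in 34-nt variable regions. Incubation lasted 1 h. Binding z-scores were computed against the random background probes from regression-normalized fluorescence.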

[2] = system: LXRa:RXRa (NR concentration 270 nM, RXRa partner concentration 90 nM)
Method in brief: as §1

[3] = system: LXRa homodimer (NR concentration 270 nM)
Method in brief: as §1

[4] = system: LXRb:RXRa (NR concentration 270 nM, RXRa partner concentration 90 nM)
Method in brief: as §1

[5] = system: LXRb homodimer (NR concentration 270 nM)
Method in brief: as §1

[6] = system: PPARa:RXRa (NR concentration 270 nM, RXRa partner concentration 90 nM)
Method in brief: as §1

[7] = system: PPARg:RXRa (NR concentration 180 nM, RXRa partner concentration 90 nM)
Method in brief: as §1

[8] = system: PPARg:RXRa 270nM:90nM, anti-RXR (NR concentration 270 nM, RXRa partner concentration 90 nM)
Method in brief: as §1

[9] = system: PPARg:RXRa 30nM:10nM, anti-RXR (NR concentration 30 nM, RXRa partner concentration 10 nM)
Method in brief: as §1

[10] = system: PPARg:RXRa 90nM:30nM, anti-RXR (NR concentration 90 nM, RXRa partner concentration 30 nM)
Method in brief: as §1

[11] = system: PPARg:RXRa DBDmut IVT, anti-RXR (DBD mutation: RXRa K156A/R161A, NR concentration 270 nM, RXRa partner concentration 90 nM)
Method in brief: as §1

[12] = system: PPARg:RXRa IVT, anti-PPARg (NR concentration 270 nM, RXRa partner concentration 90 nM)
Method in brief: as §1

[13] = system: PPARg DBDmut:RXRa IVT, anti-PPARg (DBD mutation: PPARg1 K132A/R137A, NR concentration 270 nM, RXRa partner concentration 90 nM)
Method in brief: as §1

[14] = system: PPARg DBDmut IVT, anti-PPARg (DBD mutation: PPARg1 K132A/R137A, NR concentration 270 nM)
Method in brief: as §1

[15] = system: PPARg homodimer (NR concentration 180 nM)
Method in brief: as §1

[16] = system: PXR:RXRa (NR concentration 270 nM, RXRa partner concentration 90 nM)
Method in brief: as §1

[17] = system: PXR homodimer (NR concentration 270 nM)
Method in brief: as §1

[18] = system: RARa:RXR (NR concentration 270 nM, RXRa partner concentration 90 nM)
Method in brief: as §1

[19] = system: RARa homodimer (NR concentration 270 nM)
Method in brief: as §1

[20] = system: RARb:RXRa (NR concentration 270 nM, RXRa partner concentration 90 nM)
Method in brief: as §1

Row | Sequence | PBM binding z-score [1] | PBM binding z-score [2] | PBM binding z-score [3] | PBM binding z-score [4] | PBM binding z-score [5] | PBM binding z-score [6] | PBM binding z-score [7] | PBM binding z-score [8] | PBM binding z-score [9] | PBM binding z-score [10] | PBM binding z-score [11] | PBM binding z-score [12] | PBM binding z-score [13] | PBM binding z-score [14] | PBM binding z-score [15] | PBM binding z-score [16] | PBM binding z-score [17] | PBM binding z-score [18] | PBM binding z-score [19] | PBM binding z-score [20]
1 | CTAGACAGGTGAAAGGTAACTCAGTCTGGTACGC | 0.53 | 0.864 | -0.332 | 0.732 | -0.56 | 3.4 | 6.11 | 6.66 | 5.12 | 6.47 | 1.94 | 3.43 | 0.142 | 0.0221 | 0.635 | 0.951 | -0.397 | 1.91 | -0.0814 | 1.22
2 | CCGAGTAGGTAATGGGGCATTCAGGCAACGGTGA | -0.324 | -0.287 | -0.342 | -0.153 | -0.666 | 1.73 | 3.13 | 4.63 | 2.99 | 4.57 | 3.06 | 3.08 | -0.988 | -0.54 | 0.397 | -0.417 | -0.151 | -0.249 | -0.452 | 0.118
3 | GGATCGAGGGCATTCGAGTTGATAGCATGGCGAT | 0.788 | 1.56 | -0.155 | -0.0829 | -0.428 | 1.47 | 0.73 | 0.681 | -0.121 | 0.313 | 2.58 | 2.38 | -0.372 | -0.843 | 0.175 | 3.64 | 1.17 | 1.16 | -0.556 | 1.83
4 | TCTTGTAGATCATGCAGGTTAAGAAAGCCTGAGT | 0.492 | 0.415 | -0.144 | 0.657 | -0.00581 | 1.14 | -0.222 | 1.51 | 2.51 | 2.08 | 1.44 | 0.879 | 0.847 | 1.07 | 0.117 | 0.641 | 0.527 | 0.812 | 0.221 | 0.285
5 | TCTTGCAGATCAGCAGGTTAAGAAAGCTGGCCAA | -0.157 | -0.083 | -0.809 | -0.061 | -1.04 | 0.615 | -0.601 | 0.866 | 1.59 | 1.15 | 0.806 | -0.167 | -1.23 | -0.975 | -0.869 | -0.219 | -1.1 | 0.16 | -1.56 | 0.155
6 | CCTACTGGGCCACGAAAGGACATTGATTCAGTGA | 0.276 | 0.0312 | 0.0181 | -0.441 | -0.67 | 0.738 | 1.63 | 1.22 | -0.124 | 0.606 | 4.98 | 5.21 | 0.3 | -0.299 | 0.467 | -0.024 | -0.134 | 0.342 | 0.45 | 1.11
7 | CCTGCTAGGTCATGGTCAGCTAGTCTACAGTATG | 3.74 | 2.28 | -0.0362 | 1.62 | -0.295 | 3.45 | 2.38 | 2.89 | 0.503 | 1.92 | 4.65 | 3.97 | 0.24 | -0.536 | 1.4 | 1.51 | -0.479 | 2.41 | -0.496 | 4.15
8 | CGTCTAAGTTCAACTAAGGTAACGTAAAGCACGC | 5.42 | 4.54 | 1.66 | 2.8 | 0.991 | 3.67 | 1.24 | 2.06 | 0.533 | 1.24 | 0.256 | 0.683 | 0.378 | 0.759 | 1.95 | 5.04 | 4.82 | 3.08 | 1.48 | 4
9 | AGTCAAATTTCAGGACGAGGTAACGTAAAGCACG | 0.0503 | -0.145 | 0.0565 | 0.0191 | -0.153 | -0.229 | 0.688 | -0.178 | -0.0529 | -0.261 | -0.406 | 0.239 | 0.677 | 0.285 | 0.523 | -0.111 | 0.169 | 0.428 | 0.17 | 0.269
10 | AGTCAAAGTTCATCTAGGTGACGTAAGATATGCT | 6.84 | 5.85 | 5.06 | 3.69 | 1.52 | 4.98 | 7.01 | 6.36 | 3.53 | 5.48 | 1.67 | 4.74 | 1.64 | 1.41 | 3.65 | 4.98 | 6.85 | 3.75 | 1.44 | 4.8
11 | GCTTGTAGAACAAGGTTAAGAAAGACTAAGCTAA | -0.242 | 0.558 | -0.426 | 0.502 | -0.664 | 1.6 | 0.852 | 1.67 | 0.36 | 1.11 | 1.63 | 1.06 | -0.311 | -0.211 | 0.167 | 0.293 | -0.338 | 0.612 | -0.688 | 0.679
12 | CCGACTGGGGTATAAGGTTACCATAAGCCAGCCC | 0.283 | 1.57 | -0.00996 | 0.982 | -0.761 | 1.69 | 1.79 | 2.38 | 0.774 | 2.06 | 1.17 | 1.24 | -0.919 | -1.39 | 0.667 | 0.301 | -0.29 | 1.24 | 0.0701 | 0.726
13 | TAACCAAGGTGAAAGGTCGTTGATGCACGCCTTG | 3.72 | 3.34 | 0.422 | 2.69 | 0.0179 | 5.18 | 8.43 | 8.06 | 8.2 | 8.96 | 2.51 | 4.83 | 0.621 | 0.876 | 2.72 | 4.25 | 0.689 | 6.11 | 0.504 | 3.15
